Assay outcomes as filed in PubChem.
The sample as a whole holds a higher share of hits than the screen did.
CHX counter – affects cycloheximide protein synthesis inhibition readout, counter-screen; cell reporter, cycloheximide protein synthesis inhibition counterscreen; max response, %; 300,000 compounds, 12% hits; AID 2314; in the data active means max response mostly above about 13%, no sharp cut-off; inactive means mostly below about 14%; further: read at 38.3 µM for the half of the compounds with a filed dose
Giardia FBPA inh – inhibitors of Giardia lamblia fructose-1,6-bisphosphate aldolase; A8B2U2; purified Giardia FBPA; Potency, µM (highest dose often 59.6 µM), most hits filed as inhibitors; 290,000 compounds, 0.71% hits; further: nearly all actives have a fitted effect of over 55% in size
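40 nM FBPA preincubated 10 min at RT with compound (up to 57.5 uM final), then substrate plus GAPDH/TPI/NAD/arsenate coupling and diaphorase/resazurin added. Fluorescence read after 20 min at RT, 525/598 nm.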
RE007 growth inh – less growth of the S. pombe RE007 Vpr strain; S. pombe RE007 Vpr strain, BacTiter-Glo ATP luminescence, 24 h; AID 651644; 360,000 compounds, 0.21% hits; Potency, µM (doses to about 92.2 µM), actives largely listed as inhibitors; active means well fitted falling curve with a large enough effect; inconclusive means small, poorly fitted or top-dose-only effect; inactive means no such curve, though single readings can be large or run the other way; further: nearly all actives have a fitted effect of over 50% in size
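Fission yeast strain RE007, carrying one chromosomally integrated HIV-1 vpr copy, was seeded at OD 0.01 in PMG+AL medium with 23 nL pinned compound. After 24 h at 30 °C and 99% humidity, viability was read by BacTiter-Glo luminescence.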
TbPYK inhibitor – blocks Trypanosoma brucei pyruvate kinase. Potency, µM (top dose mostly 76.8 µM), most hits filed as inhibitors. Q57TT1. TbPYK enzyme, Kinase-Glo Plus ATP luminescence, 45 min. 410,000 compounds, 0.12% hits; further: nearly all actives have a fitted effect of over 50% in size
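TbPYK + substrate in 50 mM TEA pH 7.2, 100 mM KCl, 10 mM MgCl2, 0.05% BSA, 0.01% Tween-20; cpd pinned; ADP 130 uM final; 45 min RT; Kinase-Glo Plus 10 min; luminescence endpoint.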
Shiga toxin inh – inhibitors of Shiga toxin in Vero cells; Vero cells, Shiga toxin protein synthesis inhibition reporter; inhibition, % at 38.7 µM; 290,000 compounds, 9.2% hits; in the data active means inhibition mostly above about 28%, no sharp cut-off; inactive means mostly below about 43%
LmPK inh – LmPK (Leishmania mexicana) enzyme inhibition; Q27686; purified LmPK, Kinase-Glo ATP luminescence, 1 h; Potency, µM (titrated, usually from 57.5 µM), usual class: inhibitors; 290,000 compounds, 0.37% hits; AID 1721
Target sequence (Q27686 whole entry, looked up): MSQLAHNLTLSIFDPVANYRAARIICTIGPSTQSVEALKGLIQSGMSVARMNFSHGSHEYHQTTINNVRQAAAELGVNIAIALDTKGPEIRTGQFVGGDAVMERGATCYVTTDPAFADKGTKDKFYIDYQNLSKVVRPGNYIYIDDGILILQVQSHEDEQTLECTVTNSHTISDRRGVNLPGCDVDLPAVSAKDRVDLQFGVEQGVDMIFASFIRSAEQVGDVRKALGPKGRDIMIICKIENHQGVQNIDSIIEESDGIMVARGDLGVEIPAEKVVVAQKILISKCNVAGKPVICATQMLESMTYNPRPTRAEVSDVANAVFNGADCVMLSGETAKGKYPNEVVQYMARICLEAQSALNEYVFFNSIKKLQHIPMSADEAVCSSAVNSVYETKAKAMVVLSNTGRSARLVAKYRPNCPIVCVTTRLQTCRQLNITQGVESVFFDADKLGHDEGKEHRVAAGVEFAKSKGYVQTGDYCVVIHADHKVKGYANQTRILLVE
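In 50 mM imidazole pH 7.2 with 7 mM MgCl2, LmPK (0.1 nM) turned over PEP (0.5 mM) and ADP (0.1 mM) for 1 h at room temperature. Luciferase read-out of ATP.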
Each line names hits and unclear results; the compound was inactive in the other large screens. Unless noted, the call rests on the fitted dose curve; in most records, active means well fitted curve in the direction sought with a large enough effect; inconclusive means small, poorly fitted or top-dose-only effect, or another doubt; inactive means no such curve, though single readings can be large; an effect the other way counts as inactive or inconclusive.

Cc1ccccc1CC(=O)Nc1ccc2c(C)cc(=O)oc2c1	none
O=c1c2ccccc2nc(N2CCN(c3cccc(Cl)c3)CC2)n1-c1ccccc1	none (no result: CHX counter, Giardia FBPA inh, RE007 growth inh, Shiga toxin inh, LmPK inh)
COc1ccccc1CN1CN(S(=O)(=O)c2ccccc2)c2nc3ccccc3nc21	CHX counter 31, Shiga toxin inh 110
CSc1ccc(CNCC(O)c2ccccc2)cc1 (stereo unspecified)	CHX counter 22
CCOC(=O)N1CCc2c(sc(NCc3cccc(F)c3)c2C(=O)Nc2ccc(OCC)cc2)C1	none (no result: CHX counter, Giardia FBPA inh, RE007 growth inh, Shiga toxin inh, LmPK inh)
O=C(CSc1nnc([C@@H]2CCCN2)o1)c1ccc(Cl)cc1	CHX counter 22, Shiga toxin inh 102
CN1C(=O)CC(c2ccco2)Sc2ccccc21 (stereo unspecified)	none
CCC(C)(C)C1CCC(=NNc2nc3ccccc3[nH]2)CC1 (stereo unspecified)	CHX counter 36, Shiga toxin inh 81
CCC1CCc2sc(C(=O)NCC3CCCO3)cc2C1 (stereo unspecified)	RE007 growth inh inconclusive (no result: CHX counter, Giardia FBPA inh, Shiga toxin inh, LmPK inh)
COc1ccc(CCNC(=O)c2cc3c(-c4ccc(OC)c(OC)c4)nn(C)c3s2)cc1OC	none (no result: CHX counter, Giardia FBPA inh, RE007 growth inh, Shiga toxin inh, LmPK inh)
Nc1ccc(Nc2nc3ccccc3[nH]2)cc1	none
CCCCSc1nc2c(cnn2-c2ccccc2)c(=O)n1N	CHX counter 42, RE007 growth inh inconclusive, Shiga toxin inh 94
CCN(CC)S(=O)(=O)c1ccc(C)c(NC(=O)CSc2nnnn2C)c1	none (no result: CHX counter, Giardia FBPA inh, Shiga toxin inh, LmPK inh)
S=C(Nc1cccc2ccccc12)N1CCN(c2ncccn2)CC1	CHX counter 24.3, Giardia FBPA inh inconclusive
CN1CCN(c2ccc(NC(=S)NC(=O)/C=C/c3ccco3)cc2)CC1	CHX counter 44.4, RE007 growth inh inconclusive, Shiga toxin inh 105.6
Cc1ccc(N2C(=O)CC(c3ccccc3F)C3=C2COC3=O)cc1Cl (stereo unspecified)	none (no result: CHX counter, Giardia FBPA inh, RE007 growth inh, Shiga toxin inh, LmPK inh)
Cc1cc(C(=O)NCc2ccccc2)c(=O)[nH]c1C	none (no result: TbPYK inhibitor)
CCc1cccc(NC(=O)c2oc3ccc4c(c3c2C)C(=O)CC(C)(C)O4)c1	none (no result: CHX counter, Giardia FBPA inh, RE007 growth inh, Shiga toxin inh, LmPK inh)
CCC(C)[C@@H](NC(=O)OC(C)(C)C)c1nnc(S(=O)(=O)Cc2cccc(C)c2)o1 (stereo partly specified)	CHX counter 31, Shiga toxin inh 77
COc1cccc(N2C(C(C)=O)=NN(c3ccccc3)C2c2ccc(N3CCOCC3)cc2)c1 (stereo unspecified)	CHX counter 64, Shiga toxin inh 69
CCCN1C(=O)/C(=C/c2nc3ccccc3c(=O)[nH]2)c2cc(C)ccc21	CHX counter 11
O=C(Nc1ccc(NC(=O)c2cccs2)cc1)c1ccc2c(c1)OCCO2	none
O=S(=O)(NCCS(=O)(=O)N1CCN(c2cccc(Cl)c2)CC1)c1ccc(F)cc1	none (no result: CHX counter, Giardia FBPA inh, RE007 growth inh, Shiga toxin inh, LmPK inh)
O=C(CSc1nccn1Cc1ccccc1)NCc1ccccc1Cl	none (no result: CHX counter, Giardia FBPA inh, RE007 growth inh, Shiga toxin inh, LmPK inh)
CN(C)c1ccc(NC(=O)C[n+]2ccccc2)cc1	none
C[C@H](NC(=O)c1nc[nH]c1C(=O)NCCCCCNC(=O)OC(C)(C)C)C(=O)OC(C)(C)C	CHX counter 31, Shiga toxin inh 57
COC(=O)CN(C)C(=O)c1ccc(OC)c(OC2CCN(C(C)C)CC2)c1	CHX counter 24, Shiga toxin inh 30
Cc1cc(C)nc(Nc2nc3ccccc3[nH]2)n1	CHX counter 29, Shiga toxin inh 90
COc1ccc(Oc2ncc3nc(-c4cc(F)cc(F)c4)c(=O)n(C[C@H]4CCCO4)c3n2)cc1	none (no result: CHX counter, RE007 growth inh, TbPYK inhibitor, Shiga toxin inh, LmPK inh)
Cc1cc(C(=O)Nc2cccnc2)no1	none
Cc1cc(C(=O)CSc2nnnn2C)c(C)n1-c1ccc2c(c1)OCCO2	CHX counter 37, Giardia FBPA inh inconclusive, Shiga toxin inh 142
O=c1c2c([N+](=O)[O-])cc([N+](=O)[O-])cc2sn1-c1ccc(Br)cc1	Giardia FBPA inh inconclusive, TbPYK inhibitor 4µM
COc1ccccc1NC(=O)c1c(C)cc(C)nc1SCC(=O)c1ccc(Cl)cc1	none (no result: CHX counter, Giardia FBPA inh, RE007 growth inh, Shiga toxin inh, LmPK inh)
O=C(c1cc(COc2c(F)cccc2F)on1)N1CCCCCC1	CHX counter 61, Shiga toxin inh 81 (no result: Giardia FBPA inh)
C=CCn1c(NCc2ccc(OC)cc2)nc2ccccc21	CHX counter 18, Shiga toxin inh 40
CC(=O)c1cccc(OCc2cc(C(=O)NCCC3=CCCCC3)no2)c1	CHX counter 42, Shiga toxin inh 101 (no result: Giardia FBPA inh)
COc1ccccc1CN1CCC2(CCNCC2)CC1	none (no result: CHX counter, RE007 growth inh, Shiga toxin inh, LmPK inh)
COc1ccc(S(=O)(=O)n2nc(C)c(S(=O)(=O)N3CCCCCC3)c2C)cc1OC	none (no result: CHX counter, Giardia FBPA inh, RE007 growth inh, Shiga toxin inh, LmPK inh)
Cc1ccc(C(=O)Nc2cccc(C(=O)OCc3cc(=O)n4nc(C5CC5)sc4n3)c2)cc1	none (no result: CHX counter, Giardia FBPA inh, RE007 growth inh, Shiga toxin inh, LmPK inh)
